# Read-outs that look alike come from different tables or passages of the source.
# What was measured:
# FYN = settings: concentration: 1 μM,replicates: in singlicate; n = 1
# GAK = settings: concentration: 1 μM,replicates: in singlicate; n = 1
# GCN2(Kin.Dom.2,S808G) = tested on: T1, GCN2(Kin.Dom.2,S808G); settings: concentration: 1 μM,replicates: in singlicate; n = 1
# T1 construct: gene EIF2AK4
# GRK1 = settings: concentration: 1 μM,replicates: in singlicate; n = 1
# GRK2 = tested on: T2, GRK2; settings: concentration: 1 μM,replicates: in singlicate; n = 1
# T2 construct: gene ADRBK1
# GRK3 = tested on: T3, GRK3; settings: concentration: 1 μM,replicates: in singlicate; n = 1
# T3 construct: gene ADRBK2
# GRK4 = settings: concentration: 1 μM,replicates: in singlicate; n = 1
# GRK7 = settings: concentration: 1 μM,replicates: in singlicate; n = 1
# GSK3A = settings: concentration: 1 μM,replicates: in singlicate; n = 1
# GSK3B = settings: n = 1
# HASPIN = tested on: T4, HASPIN; settings: concentration: 1 μM,replicates: in singlicate; n = 1
# T4 construct: gene GSG2
# HCK = settings: concentration: 1 μM,replicates: in singlicate; n = 1
# HIPK1 = settings: concentration: 1 μM,replicates: in singlicate; n = 1
# HIPK2 = settings: concentration: 1 μM,replicates: in singlicate; n = 1
# HIPK3 = settings: concentration: 1 μM,replicates: in singlicate; n = 1
# HIPK4 = settings: concentration: 1 μM,replicates: in singlicate; n = 1
# HPK1 = settings: concentration: 1 μM,replicates: in singlicate; n = 1
# HUNK = settings: concentration: 1 μM,replicates: in singlicate; n = 1
# ICK = settings: concentration: 1 μM,replicates: in singlicate; n = 1
# IGF1R = settings: concentration: 1 μM,replicates: in singlicate; n = 1
# [1] = concentration: 1 μM,replicates: in singlicate
# 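Also: KINOMEscan kinase panel screen.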
smiles,measurement,setting,value
CCn1c(-c2nonc2N)nc2cncc(CNC3CCNCC3)c21.Cl [SB-747651],%Inh,FYN,43%
same,%Inh,GAK,19%
same,%Inh,"GCN2(Kin.Dom.2,S808G)",6%
same,%Inh,GRK1,5%
same,%Inh,GRK2,0%
same,%Inh,GRK3,59%
same,%Inh,GRK4,0%
same,%Inh,GRK7,0%
same,%Inh,GSK3A,37%
same,%Inh,GSK3B; [1],24%
same,%Inh,HASPIN,73%
same,%Inh,HCK,0%
same,%Inh,HIPK1,0%
same,%Inh,HIPK2,0%
same,%Inh,HIPK3,48%
same,%Inh,HIPK4,0%
same,%Inh,HPK1,35%
same,%Inh,HUNK,0%
same,%Inh,ICK,16%
same,%Inh,IGF1R,13%
Cc1ccc(CC(=O)N2CCc3cc(-c4cn(C)c5ncnc(N)c45)ccc32)cc1 [GSK2634758],%Inh,FYN,41%
same,%Inh,GAK,34%
same,%Inh,"GCN2(Kin.Dom.2,S808G)",42%
same,%Inh,GRK1,0%
same,%Inh,GRK2,0%
same,%Inh,GRK3,24%
same,%Inh,GRK4,0%
same,%Inh,GRK7,0%
same,%Inh,GSK3A,9%
same,%Inh,GSK3B; [1],0%
same,%Inh,HASPIN,5%
same,%Inh,HCK,0%
same,%Inh,HIPK1,6%
same,%Inh,HIPK2,0%
same,%Inh,HIPK3,13%
same,%Inh,HIPK4,5%
same,%Inh,HPK1,63%
same,%Inh,HUNK,1%
same,%Inh,ICK,0%
same,%Inh,IGF1R,18%
O=C(Nc1ccc(Oc2ccc3nc(NC(=O)C4CC4)cn3n2)c(F)c1)c1cccn(-c2ccccc2)c1=O,%Inh,FYN,15%
same,%Inh,GAK,0%
same,%Inh,"GCN2(Kin.Dom.2,S808G)",20%
same,%Inh,GRK1,0%
same,%Inh,GRK2,0%
same,%Inh,GRK3,0%
same,%Inh,GRK4,21%
same,%Inh,GRK7,0%
same,%Inh,GSK3A,25%
same,%Inh,GSK3B; [1],0%
same,%Inh,HASPIN,0%
same,%Inh,HCK,71%
same,%Inh,HIPK1,40%
same,%Inh,HIPK2,0%
same,%Inh,HIPK3,0%
same,%Inh,HIPK4,20%
same,%Inh,HPK1,11%
same,%Inh,HUNK,6%
same,%Inh,ICK,0%
same,%Inh,IGF1R,0%
COC(=O)c1cccc(NC(=O)NC2CCN(c3ccnc(NCc4ccc(F)cc4)n3)CC2)c1 [GSK1379860],%Inh,FYN,10%
same,%Inh,GAK,0%
same,%Inh,"GCN2(Kin.Dom.2,S808G)",0%
same,%Inh,GRK1,0%
same,%Inh,GRK2,0%
same,%Inh,GRK3,38%
same,%Inh,GRK4,0%
same,%Inh,GRK7,0%
same,%Inh,GSK3A,6%
same,%Inh,GSK3B; [1],8%
same,%Inh,HASPIN,17%
same,%Inh,HCK,35%
same,%Inh,HIPK1,0%
same,%Inh,HIPK2,47%
same,%Inh,HIPK3,10%
same,%Inh,HIPK4,0%
same,%Inh,HPK1,24%
same,%Inh,HUNK,0%
same,%Inh,ICK,0%
same,%Inh,IGF1R,0%
CC(=O)Nc1ccc(-c2cc3ncnc(SCC(=O)O)c3s2)cc1,%Inh,FYN,0%
same,%Inh,GAK,59%
same,%Inh,"GCN2(Kin.Dom.2,S808G)",0%
same,%Inh,GRK1,0%
same,%Inh,GRK2,11%
same,%Inh,GRK3,19%
same,%Inh,GRK4,6%
same,%Inh,GRK7,0%
same,%Inh,GSK3A,0%
same,%Inh,GSK3B; [1],3%
same,%Inh,HASPIN,13%
same,%Inh,HCK,15%
same,%Inh,HIPK1,96.7%
same,%Inh,HIPK2,97.5%
same,%Inh,HIPK3,95.1%
same,%Inh,HIPK4,95.6%
same,%Inh,HPK1,11%
same,%Inh,HUNK,0%
same,%Inh,ICK,60%
same,%Inh,IGF1R,0%
CC(C(=O)NC1CCN(c2ccnc(Nc3ccc(F)cc3)n2)C1)c1ccc(Cl)cc1 (centres unmarked) [GSK1379713],%Inh,FYN,14%
same,%Inh,GAK,0%
same,%Inh,"GCN2(Kin.Dom.2,S808G)",0%
same,%Inh,GRK1,0%
same,%Inh,GRK2,0%
same,%Inh,GRK3,0%
same,%Inh,GRK4,12%
same,%Inh,GRK7,0%
same,%Inh,GSK3A,0%
same,%Inh,GSK3B; [1],0%
same,%Inh,HASPIN,30%
same,%Inh,HCK,0%
same,%Inh,HIPK1,0%
same,%Inh,HIPK2,6%
same,%Inh,HIPK3,0%
same,%Inh,HIPK4,0%
same,%Inh,HPK1,49%
same,%Inh,HUNK,0%
same,%Inh,ICK,0%
same,%Inh,IGF1R,0%
Cl.c1ccc(Oc2ccc(Nc3ccnc4cc(-c5ccc(CN6CCNCC6)o5)ccc34)cc2)nc1 [GW567142],%Inh,FYN,82%
same,%Inh,GAK,68%
same,%Inh,"GCN2(Kin.Dom.2,S808G)",0%
same,%Inh,GRK1,0%
same,%Inh,GRK2,10%
same,%Inh,GRK3,0%
same,%Inh,GRK4,0%
same,%Inh,GRK7,0%
same,%Inh,GSK3A,19%
same,%Inh,GSK3B; [1],0%
same,%Inh,HASPIN,0%
same,%Inh,HCK,84%
same,%Inh,HIPK1,0%
same,%Inh,HIPK2,0%
same,%Inh,HIPK3,7%
same,%Inh,HIPK4,10%
same,%Inh,HPK1,0%
same,%Inh,HUNK,1%
same,%Inh,ICK,0%
same,%Inh,IGF1R,0%
CN(c1ccccc1CNc1nc(Nc2ccc3c(c2)CC(=O)N3)ncc1C(F)(F)F)S(C)(=O)=O,%Inh,FYN,0%
same,%Inh,GAK,45%
same,%Inh,"GCN2(Kin.Dom.2,S808G)",0%
same,%Inh,GRK1,12%
same,%Inh,GRK2,0%
same,%Inh,GRK3,0%
same,%Inh,GRK4,7%
same,%Inh,GRK7,47%
same,%Inh,GSK3A,64%
same,%Inh,GSK3B; [1],0%
same,%Inh,HASPIN,0%
same,%Inh,HCK,3%
same,%Inh,HIPK1,83%
same,%Inh,HIPK2,80%
same,%Inh,HIPK3,64%
same,%Inh,HIPK4,89%
same,%Inh,HPK1,76%
same,%Inh,HUNK,0%
same,%Inh,ICK,0%
same,%Inh,IGF1R,88%
COc1ccc(Nc2nccc(N3CCC(NC(=O)c4cccc(C#N)c4)C3)n2)cc1 (centres unmarked) [GSK1379730],%Inh,FYN,0%
same,%Inh,GAK,0%
same,%Inh,"GCN2(Kin.Dom.2,S808G)",2%
same,%Inh,GRK1,0%
same,%Inh,GRK2,3%
same,%Inh,GRK3,8%
same,%Inh,GRK4,0%
same,%Inh,GRK7,0%
same,%Inh,GSK3A,0%
same,%Inh,GSK3B; [1],13%
same,%Inh,HASPIN,6%
same,%Inh,HCK,5%
same,%Inh,HIPK1,0%
same,%Inh,HIPK2,0%
same,%Inh,HIPK3,0%
same,%Inh,HIPK4,2%
same,%Inh,HPK1,42%
same,%Inh,HUNK,0%
same,%Inh,ICK,0%
same,%Inh,IGF1R,0%
CCCC(=O)Nc1n[nH]c2ncccc12 [SB-601436],%Inh,FYN,0%
same,%Inh,GAK,0%
same,%Inh,"GCN2(Kin.Dom.2,S808G)",0%
same,%Inh,GRK1,13%
same,%Inh,GRK2,0%
same,%Inh,GRK3,0%
same,%Inh,GRK4,0%
same,%Inh,GRK7,11%
same,%Inh,GSK3A,38%
same,%Inh,GSK3B; 1 µM,9%
same,%Inh,HASPIN,29%
same,%Inh,HCK,0%
same,%Inh,HIPK1,20%
same,%Inh,HIPK2,0%
same,%Inh,HIPK3,0%
same,%Inh,HIPK4,0%
same,%Inh,HPK1,6%
same,%Inh,HUNK,28%
same,%Inh,ICK,7%
same,%Inh,IGF1R,0%

# Reference: publication PMC5540273 (PLoS ONE, 2017)
